Assay [1] deals with Klebsiella pneumoniae. The conditions noted are these: Concentration 20 uM; ASSAY_TEST Inhibition of Bacterial Growth; detection method Absorption (OD600); MEDIA CAMHB; plate type 384well; NBS; CORNING #3640; time 18 hr.
The test system of assay [2] is Candida albicans. The note with it: 20 µM.
Assay [3] relates to Cryptococcus neoformans. The conditions noted are these: Concentration 20 uM; ASSAY_TEST Inhibition of Fungal Growth; detection method Resazurin; Absorption (OD600-OD570); plate type 384well; NBS; CORNING #3640. Background: The colour change of resazurin is a common sign of viable cells or microbes.

Potency and affinity values are given separately.

In the case of `C[C@@H]1C[C@H]2[C@@H]3CCC4=CC(=O)C=C[C@]4(C)[C@@]3(F)[C@@H](O)C[C@]2(C)[C@H]1C(=O)CO` [DESOXIMETASONE], the Inhibition – broadly, the drop in the measured response relative to a control, in per cent – was 9.74% in assay [1], 2.64% in assay [2] and 2.06% in assay [3].
The like results for `Cl.NC1CCN(c2cccc(Cl)n2)CC1` were, in that order, 7.75%, 2.49% and 0.18%.
Turning to `CC(=O)OCC(=O)C12OC3(CCCC3)OC1CC1C3CCC4=CC(=O)C=CC4(C)C3(F)C(O)CC12C` (stereo not given), the Inhibition in assay [1] came out at 13.26%; in assay [2], 3.39%; in assay [3], 1.74%.
Consider `OCc1cccnc1` [NICOTINYL ALCOHOL], for which the Inhibition in assay [1] is 6.16%; in assay [2], 2.84%; in assay [3] it was -7.14%.
As to `CC(C)c1ccc2oc3nc(N)c(C(=O)O)cc3c(=O)c2c1` [AMLEXANOX], the Inhibition was 7.43% in assay [1], 8.26% in assay [2] and -1.01% in assay [3].
With `Cc1nc2n(c(=O)c1CCN1CCC(c3noc4cc(F)ccc34)CC1)CCCC2` [RISPERIDONE], the Inhibition is 4.8% in assay [1], 0.09% in assay [2] and -0.58% in assay [3].
Consider `CN(CCOc1ccc(NS(C)(=O)=O)cc1)CCc1ccc(NS(C)(=O)=O)cc1` [DOFETILIDE], for which the values for the Inhibition in assay [1], in assay [2] and in assay [3] were 7.49%, 2.12% and -1.31%, respectively.
As to `CN1CCC(=C2c3ccccc3CC(=O)c3sccc32)CC1.O=C(O)/C=C/C(=O)O` [KETOTIFEN FUMARATE], the results for the Inhibition in assay [1], in assay [2] and in assay [3] were 1.04%, 3.18% and -3.16%, respectively.
As for `CC(C[N+](C)(C)C)OC(N)=O.[Cl-]` (stereo not given) [BETHANECHOL CHLORIDE], the Inhibition in assay [1] was found to be 8.32%; in assay [2], 0.53%; in assay [3], 0.14%.
For `CC[C@@]1(O)C(=O)OCc2c1cc1n(c2=O)Cc2cc3c(CN(C)C)c(O)ccc3nc2-1.Cl` [TOPOTECAN HYDROCHLORIDE], in that order: 17.31%, 1.75% and -3.31%.

(Values after ChEMBL document CHEMBL4513141, “CO-ADD screening of NIH (USA) - Clinical Collection” (2021).)
